Screens as filed in PubChem.
An excerpt weighted towards active compounds, which were near 8% of everything screened.
SW480 rerep = induces DNA re-replication in SW480 colon adenocarcinoma cells; SW480 DNA re-replication, Hoechst DNA content imaging, 48 h; Potency, µM (titrated, usually from 46.1 µM), most hits filed as activators; hit rate 1.8% among 340,000; AID 624297; note: nearly all actives have a fitted effect of over 55% in size
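250 cells/well; 23 nL cpd via pin tool; 48 hr, 37 C, 5% CO2; Hoechst 40 min; imager read of total nuclear intensity, ex 405/em 500-530 nm.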
HT1080NT lethal = kills 2HG-producing HT-1080-NT fibrosarcoma cells; Potency, µM (highest dose often 46.1 µM), actives largely listed as cytotoxic; HT-1080-NT fibrosarcoma viability, CellTiter-Glo ATP luminescence, 48 h; hit rate 1.6% among 360,000;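 note: NT is the 2HG producing partner of a matched IDH1 knockdown line; nearly all actives have a fitted effect of over 55% in size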
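Compounds were tested in concentration-response format on HT-1080-NT cells for 48 hours at 37 degrees C. Cell viability came from CellTiter-Glo luminescence; curves were classified by r2, response magnitude and activity.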
HT1080 IDH1KD tx = toxicity to HT-1080 IDH1 knockdown cells (counter line); HT-1080 IDH1 knockdown viability, ATP luminescence, 48 h; Potency, µM (highest dose often 46.1 µM), usual class: cytotoxic; hit rate 2% among 360,000; AID 686971
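Cytotoxicity counter-line: IDH1KD HT-1080, 48 h, CellTiter-Glo. Curves classed by r2, magnitude and activity.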
MCF10A rerep = induces DNA re-replication in MCF 10a normal breast cells | MCF 10A DNA re-replication, Hoechst nuclear intensity, 48 h | Potency, µM (titrated, usually from 46.1 µM), actives largely listed as activators | hit rate 2.9% among 350,000 | AID 624296; note: nearly all actives have a fitted effect of over 50% in size
KB-3-1 cytotox = kills parental KB-3-1 adenocarcinoma cells. KB-3-1 viability, CellTiter-Glo ATP luminescence, 72 h. Potency, µM (titrated, usually from 46.1 µM), actives largely listed as cytotoxic. hit rate 1.4% among 400,000. AID 1347075; note: nearly all actives have a fitted effect of over 60% in size
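Parental KB-3-1 adenocarcinoma cells in phenol-red-free DMEM with 10% FBS were pin-treated with compounds at several concentrations, incubated 72 h at 37 °C, and viability read by CellTiter-Glo luminescence; concentration-effect curves were fitted after normalization.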
KB-V1 MDR tox = kills drug-selected multidrug resistant KB-V1 cells; KB-V1 MDR cells viability, CellTiter-Glo, 72 h; Potency, µM (top dose mostly 46.1 µM), usual class: cytotoxic; hit rate 3.4% among 400,000; AID 1347076; note: nearly all actives have a fitted effect of over 60% in size
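Cytotoxicity via CellTiter-Glo luminescence after 72 h compound exposure at 37 degrees C. Cells: drug-selected KB-V1 line, DMEM phenol-red free plus 10% FBS. Compounds tested at multiple concentrations; normalized data fitted to concentration-effect curves.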
Large screens that a line does not name were inactive. Calls come from the whole dose curve; as a rule, active = well fitted curve in the direction sought with a large enough effect; inconclusive = small, poorly fitted or top-dose-only effect, or another doubt; inactive = no such curve, though single readings can be large; an effect the other way counts as inactive or inconclusive.

CCc1ccc(C2CC(=O)N(c3ccc(F)cc3)C3=C2C(=O)OC3)cc1 (centres undefined)	KB-3-1 cytotox inconclusive, KB-V1 MDR tox inconclusive
O=C(CSc1n[nH]c(=O)[nH]c1=O)N/N=C/c1ccccc1O	none
COc1ccc(C(C[N+](=O)[O-])c2c(-c3ccccc3)cc3ccccn23)c(OC)c1 (centres undefined)	SW480 rerep inconclusive, HT1080NT lethal inconclusive, HT1080 IDH1KD tx inconclusive, MCF10A rerep 16µM, KB-3-1 cytotox inconclusive, KB-V1 MDR tox inconclusive
c1ccc(-c2noc(-c3ccc4ccccc4c3)n2)nc1	KB-3-1 cytotox inconclusive, KB-V1 MDR tox 5.8µM
CC(C)Oc1ccccc1C1Nc2ccccc2C(=O)N1c1ccc2c(c1)OCCO2 (centres undefined)	none
Cc1nc2c(c3c1[nH]c1ccccc13)C(=O)CC(C)(C)C2	SW480 rerep inconclusive, HT1080NT lethal inconclusive, MCF10A rerep 23µM
COc1ccc2c(c1)C(=O)N1[C@H]3c4cc(Br)ccc4OC[C@@H]3[C@H](c3ccccc3)[C@]1(C)C(=O)N2	SW480 rerep 21µM, HT1080NT lethal inconclusive, HT1080 IDH1KD tx inconclusive, MCF10A rerep 4.1µM, KB-3-1 cytotox inconclusive, KB-V1 MDR tox inconclusive
COc1cc(O)c2c(=O)cc(-c3ccccc3)oc2c1	MCF10A rerep inconclusive
COc1ccccc1CCn1c(N)cc(=O)[nH]c1=O	KB-V1 MDR tox inconclusive
Cc1noc(C)c1COc1ccc(C(=O)N2CCC(C)CC2)cc1	KB-V1 MDR tox 23µM
O=C(Cn1cc([N+](=O)[O-])cn1)Nc1nc2ccccc2s1	SW480 rerep inconclusive, MCF10A rerep 21µM
COc1cc(/C=N/NC(=O)c2cc(C3CC3)[nH]n2)ccc1O	none
C=C1C(=O)[C@]23C[C@H]1CCC2[C@@]1(C)C(C[C@@H]3O)[C@](C)(C(=O)OC)CC[C@@H]1O (some centres undefined)	HT1080NT lethal 2.3µM, HT1080 IDH1KD tx 2.3µM, KB-3-1 cytotox 13µM (no result: SW480 rerep, MCF10A rerep)
CCCCNC1C(CC)C(CCC)C(C#N)(C#N)C1(C#N)C#N (centres undefined)	SW480 rerep inconclusive, HT1080NT lethal inconclusive, HT1080 IDH1KD tx inconclusive, MCF10A rerep 20.6µM, KB-3-1 cytotox inconclusive, KB-V1 MDR tox inconclusive
O=C(NCC1CCCO1)/C(=C\c1ccccc1)NC(=O)c1ccccc1 (centres undefined)	none
Cc1cccc(C)c1OCC(O)Cn1c2ccccc2c2ccccc21 (centres undefined)	SW480 rerep inconclusive, HT1080 IDH1KD tx inconclusive, MCF10A rerep 21µM, KB-3-1 cytotox inconclusive, KB-V1 MDR tox inconclusive
Cc1onc(-c2ccccc2Cl)c1C(=O)NC(C)c1ccccc1 (centres undefined)	none
COc1ccc(C2c3ccc4ccccc4c3Oc3ncn(Cc4ccco4)c(=N)c32)cc1OC (centres undefined)	SW480 rerep inconclusive, HT1080NT lethal 21µM, HT1080 IDH1KD tx 21µM, MCF10A rerep inconclusive, KB-3-1 cytotox inconclusive, KB-V1 MDR tox inconclusive
CC(C)Cn1c(N)c(C(=O)COC(=O)c2cc(-c3ccco3)nc3ccccc23)c(=O)n(C)c1=O	none
NS(=O)(=O)c1ccc(CNC(=O)c2ccccc2SCC(=O)N2CCCC2)cc1	none
CCc1ccc2[nH]c(=O)c(C3C(C#N)=C(N)Oc4c3ccc3cccnc43)cc2c1 (centres undefined)	SW480 rerep inconclusive, HT1080NT lethal inconclusive, HT1080 IDH1KD tx inconclusive, MCF10A rerep inconclusive, KB-3-1 cytotox inconclusive, KB-V1 MDR tox 2.3µM
CCC(C)Sc1ccc(-c2nc3ccccn3c2NCc2ccccc2)cc1OC (centres undefined)	HT1080NT lethal inconclusive, HT1080 IDH1KD tx inconclusive, MCF10A rerep 21µM, KB-3-1 cytotox inconclusive, KB-V1 MDR tox inconclusive
CCOc1ccc(NC(=O)c2cc3cc4cc(OC)ccc4nc3s2)cc1	none (no result: SW480 rerep, HT1080NT lethal, HT1080 IDH1KD tx, MCF10A rerep)
COCCCn1[nH]c2c3c(ccc2c1=O)C(=O)c1ccccc1C3=O	SW480 rerep inconclusive, HT1080NT lethal inconclusive, HT1080 IDH1KD tx inconclusive, MCF10A rerep inconclusive, KB-3-1 cytotox inconclusive, KB-V1 MDR tox 15µM
Cc1nn(CC(=O)NCc2ccc(Cl)cc2)c(C)c1[N+](=O)[O-]	SW480 rerep inconclusive
CCN(CC)CC#CCC(O)(c1ccccc1)c1ccc(Br)cc1 (centres undefined)	MCF10A rerep inconclusive, KB-V1 MDR tox inconclusive
COc1ccc(OC)c(NC(=O)CN2c3cccc4cccc(c34)S2(=O)=O)c1	KB-V1 MDR tox 5.2µM
CC[C@@]1(c2ccccc2OC)ON(c2ccccc2C(F)(F)F)C1=O	SW480 rerep inconclusive, HT1080 IDH1KD tx inconclusive, MCF10A rerep inconclusive, KB-3-1 cytotox inconclusive, KB-V1 MDR tox inconclusive
CC(NCc1ccc2c(c1)OCO2)C(=O)N1CCc2ccccc21 (centres undefined)	SW480 rerep inconclusive, KB-V1 MDR tox 5.17µM
CC(C)(CNC(=O)c1sc2cc(F)ccc2c1Cl)N1CCOCC1	KB-V1 MDR tox inconclusive
CCN(CC)C(=O)C1CCN(S(=O)(=O)c2c(C)noc2/C=C/c2cccc(C)c2)CC1	SW480 rerep inconclusive
S=C(Nc1ccccc1)N1CCn2c1nc1ccccc12	SW480 rerep inconclusive, HT1080NT lethal 1.4µM, HT1080 IDH1KD tx inconclusive
COc1ccc(CN(C)Cc2nc(Cc3cccc(F)c3)no2)c2cccnc12	MCF10A rerep inconclusive, KB-3-1 cytotox inconclusive, KB-V1 MDR tox 1.8µM
COc1ccc(/C=N/Nc2nc(N3CCCCC3)nc(N3CCCCC3)n2)cc1[N+](=O)[O-]	MCF10A rerep inconclusive
Cc1cc2c(C)cc(=O)[nH]c2cc1NC(=O)CCl	SW480 rerep 21µM, HT1080NT lethal inconclusive, HT1080 IDH1KD tx inconclusive, MCF10A rerep 12µM, KB-3-1 cytotox inconclusive, KB-V1 MDR tox inconclusive
COc1ccc(C2(C)NC(=O)N(CC(=O)Nc3ccc(-c4nc5ccc(C)cc5s4)cc3)C2=O)cc1 (centres undefined)	SW480 rerep inconclusive, MCF10A rerep 18.4µM
CCCCN(C=O)c1c(CC)nc2ccc(C(=O)N3CCN(C)CC3)cn12	none (no result: SW480 rerep, MCF10A rerep)
Cn1nc(CC(=O)NC2CCCCCCCCCCC2)c2ccccc2c1=O	KB-3-1 cytotox inconclusive
Cc1ccc(N=c2ssnc2Cl)cc1	SW480 rerep inconclusive, HT1080NT lethal inconclusive, HT1080 IDH1KD tx inconclusive, MCF10A rerep inconclusive, KB-3-1 cytotox inconclusive
COc1ccc(-c2nc(-c3ccc(O)cc3O)cs2)cc1OC	SW480 rerep inconclusive, HT1080NT lethal inconclusive, HT1080 IDH1KD tx inconclusive, MCF10A rerep 20.6µM, KB-V1 MDR tox inconclusive
CCc1cccc(NC(=O)CCC(=O)N2CCSc3ccccc32)c1	KB-V1 MDR tox inconclusive
Cc1ccc(C(=O)NCCCc2ccccc2)c(C)c1	HT1080 IDH1KD tx inconclusive
CN(C)c1ccc(-c2c3ccccc3nc3ccccc23)cc1	KB-3-1 cytotox inconclusive (no result: SW480 rerep, HT1080NT lethal, HT1080 IDH1KD tx, MCF10A rerep)
CCc1ccc(CN(C)Cc2c(C(=O)N3CCOCC3)nc3c(C)cccn23)nc1	none (no result: SW480 rerep, MCF10A rerep)
O=C(O)c1ccc(N2C(=O)CSC2=S)cc1	HT1080NT lethal inconclusive
O=C(NCCCN1CCOCC1)c1ccc(Br)cc1	none
O=C(Nc1nc(-c2cc(Cl)sc2Cl)cs1)c1cccs1	HT1080NT lethal inconclusive, HT1080 IDH1KD tx 12µM, MCF10A rerep 8.2µM, KB-3-1 cytotox inconclusive, KB-V1 MDR tox inconclusive
O=C(c1cccc(S(=O)(=O)N2CCc3ccccc3C2)c1)N1CCN(c2ccc(O)cc2)CC1	SW480 rerep inconclusive, MCF10A rerep inconclusive, KB-3-1 cytotox inconclusive, KB-V1 MDR tox 13µM
